Experimental data: PubChem BioAssay AID741 (SRMLSC, 2007)
Results filed as inconclusive are left out. Active and inactive are the calls of the source. Rule as the data show it: active = toxicity enhancement factor above about 0.054; inconclusive = between about 0.00067 and that limit; inactive = weaker than that.

Experiment: reversers of MRP drug resistance, dose response, cell-based (AID 741)
Details: MRP-overexpressing cells, viability with/without cytotoxic drug; slope difference: measured here: slope difference tox minus reversal, stronger effect = higher value; toxicity enhancement factor: stronger effect = higher value; viability: measured here: viability series, compound alone, at 10 µM, stronger effect = lower value

O=C1Nc2cc(C(=O)N3CCN(Cc4ccccc4)CC3)ccc2SC1N1CCOCC1 (stereo not given)
slope difference: -0.0531 | toxicity enhancement factor: -0.0007 (inactive) | viability: 83.2%

CC(C)CCn1c(=O)c2ccccc2n2c(CN(C)Cc3ccccc3)nnc12
slope difference: 2.35 | toxicity enhancement factor: 0.0598 (active) | viability: 82.3%

C=CCSc1nnc2n(CCc3ccccc3)c(=O)c3c4c(sc3n12)COC(C)(C)C4
slope difference: 3.35 | toxicity enhancement factor: 0.116 (active) | viability: 71%

CCc1nc(SCC(=O)Nc2c(C)nn(C)c2C)c2cnn(-c3ccccc3)c2n1
slope difference: -0.333 | toxicity enhancement factor: -0.0042 (inactive) | viability: 79.1%

COc1ccc(N2C(N)=C(C#N)C(c3cccnc3)C3=C2CC(C)(C)CC3=O)cc1 (stereo not given)
slope difference: 2.07 | toxicity enhancement factor: 0.0615 (active) | viability: 63%

CC1(C)CC(=O)C2=C(C1)N(c1cccc(O)c1)C1=C(C2)C(=O)CC(C)(C)C1
slope difference: 3.34 | toxicity enhancement factor: 0.0743 (active) | viability: 87.2%

Cc1ccc(/C=N/Nc2ncc(Cl)cc2Cl)s1
slope difference: -0.555 | toxicity enhancement factor: -0.0071 (inactive) | viability: 70.4%

O=C1CCCC2=C1C(c1cccs1)n1nc(SCc3ccccc3F)nc1N2 (stereo not given)
slope difference: 2.51 | toxicity enhancement factor: 0.0631 (active) | viability: 69.6%

COc1ccc(/C=C/C(=O)Nc2ccccc2C(=O)O)cc1OC
slope difference: -1.07 | toxicity enhancement factor: -0.0098 (inactive) | viability: 95.7%

Cc1ccc(Cl)c(Nc2ccccc2C(=O)O)c1Cl
slope difference: -0.97 | toxicity enhancement factor: -0.0098 (inactive) | viability: 92.5%
